# Columns and labels:
# [1] = test system: Tyrosine-protein kinase ABL1 (Homo sapiens), P00519 [T315I]; settings: at 1 µM
# [2] = test system: Tyrosine-protein kinase ABL1 (Homo sapiens), P00519 [Y253F]; settings: at 0.1 µM
# [3] = test system: Tyrosine-protein kinase ABL1 (Homo sapiens), P00519 [Y253F]; settings: at 1 µM
# [4] = molecular target: Tyrosine-protein kinase ABL1 (Homo sapiens) (UniProt P00519); settings: at 0.1 µM
# [5] = molecular target: Tyrosine-protein kinase ABL1 (Homo sapiens) (UniProt P00519); settings: at 1 µM
# [6] = molecular target: ALK tyrosine kinase receptor (Homo sapiens) (UniProt Q9UM73); settings: at 0.1 µM
# [7] = molecular target: ALK tyrosine kinase receptor (Homo sapiens) (UniProt Q9UM73); settings: at 1 µM
# [8] = molecular target: Tyrosine-protein kinase ABL2 (Homo sapiens) (UniProt P42684); settings: at 0.1 µM
# [9] = molecular target: Tyrosine-protein kinase ABL2 (Homo sapiens) (UniProt P42684); settings: at 1 µM
# [10] = molecular target: Tyrosine-protein kinase receptor UFO (Homo sapiens) (UniProt P30530); settings: at 0.1 µM;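 also: values are mean percent inhibition of AXL from the GSK PKIS screen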
# Tyrosine-protein kinase receptor UFO (Homo sapiens), sequence (P30530 whole entry): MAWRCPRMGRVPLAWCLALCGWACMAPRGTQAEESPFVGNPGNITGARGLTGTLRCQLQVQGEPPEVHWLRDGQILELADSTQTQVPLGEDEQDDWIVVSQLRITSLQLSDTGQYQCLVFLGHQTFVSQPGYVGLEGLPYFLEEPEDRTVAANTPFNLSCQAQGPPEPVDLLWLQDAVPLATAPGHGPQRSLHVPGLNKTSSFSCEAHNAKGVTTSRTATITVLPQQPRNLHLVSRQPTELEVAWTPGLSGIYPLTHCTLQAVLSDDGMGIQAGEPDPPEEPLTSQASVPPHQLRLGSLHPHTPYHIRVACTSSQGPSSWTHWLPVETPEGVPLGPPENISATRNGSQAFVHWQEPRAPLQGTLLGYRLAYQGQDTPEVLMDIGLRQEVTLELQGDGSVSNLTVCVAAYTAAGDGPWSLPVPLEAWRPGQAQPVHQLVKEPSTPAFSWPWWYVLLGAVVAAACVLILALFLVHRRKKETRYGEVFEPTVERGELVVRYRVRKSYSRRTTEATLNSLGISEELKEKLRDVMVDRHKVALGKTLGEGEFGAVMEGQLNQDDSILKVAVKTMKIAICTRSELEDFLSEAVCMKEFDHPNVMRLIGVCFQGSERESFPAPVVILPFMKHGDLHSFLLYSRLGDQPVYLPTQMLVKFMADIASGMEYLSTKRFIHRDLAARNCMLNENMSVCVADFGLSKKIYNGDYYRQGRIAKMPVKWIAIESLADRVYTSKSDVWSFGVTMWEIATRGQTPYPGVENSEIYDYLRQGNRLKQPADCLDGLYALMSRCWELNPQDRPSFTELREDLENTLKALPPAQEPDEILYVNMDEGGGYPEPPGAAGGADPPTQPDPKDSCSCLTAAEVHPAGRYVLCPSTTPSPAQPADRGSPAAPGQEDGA
# ALK tyrosine kinase receptor (Homo sapiens), sequence (Q9UM73 19-1620 limits assumed): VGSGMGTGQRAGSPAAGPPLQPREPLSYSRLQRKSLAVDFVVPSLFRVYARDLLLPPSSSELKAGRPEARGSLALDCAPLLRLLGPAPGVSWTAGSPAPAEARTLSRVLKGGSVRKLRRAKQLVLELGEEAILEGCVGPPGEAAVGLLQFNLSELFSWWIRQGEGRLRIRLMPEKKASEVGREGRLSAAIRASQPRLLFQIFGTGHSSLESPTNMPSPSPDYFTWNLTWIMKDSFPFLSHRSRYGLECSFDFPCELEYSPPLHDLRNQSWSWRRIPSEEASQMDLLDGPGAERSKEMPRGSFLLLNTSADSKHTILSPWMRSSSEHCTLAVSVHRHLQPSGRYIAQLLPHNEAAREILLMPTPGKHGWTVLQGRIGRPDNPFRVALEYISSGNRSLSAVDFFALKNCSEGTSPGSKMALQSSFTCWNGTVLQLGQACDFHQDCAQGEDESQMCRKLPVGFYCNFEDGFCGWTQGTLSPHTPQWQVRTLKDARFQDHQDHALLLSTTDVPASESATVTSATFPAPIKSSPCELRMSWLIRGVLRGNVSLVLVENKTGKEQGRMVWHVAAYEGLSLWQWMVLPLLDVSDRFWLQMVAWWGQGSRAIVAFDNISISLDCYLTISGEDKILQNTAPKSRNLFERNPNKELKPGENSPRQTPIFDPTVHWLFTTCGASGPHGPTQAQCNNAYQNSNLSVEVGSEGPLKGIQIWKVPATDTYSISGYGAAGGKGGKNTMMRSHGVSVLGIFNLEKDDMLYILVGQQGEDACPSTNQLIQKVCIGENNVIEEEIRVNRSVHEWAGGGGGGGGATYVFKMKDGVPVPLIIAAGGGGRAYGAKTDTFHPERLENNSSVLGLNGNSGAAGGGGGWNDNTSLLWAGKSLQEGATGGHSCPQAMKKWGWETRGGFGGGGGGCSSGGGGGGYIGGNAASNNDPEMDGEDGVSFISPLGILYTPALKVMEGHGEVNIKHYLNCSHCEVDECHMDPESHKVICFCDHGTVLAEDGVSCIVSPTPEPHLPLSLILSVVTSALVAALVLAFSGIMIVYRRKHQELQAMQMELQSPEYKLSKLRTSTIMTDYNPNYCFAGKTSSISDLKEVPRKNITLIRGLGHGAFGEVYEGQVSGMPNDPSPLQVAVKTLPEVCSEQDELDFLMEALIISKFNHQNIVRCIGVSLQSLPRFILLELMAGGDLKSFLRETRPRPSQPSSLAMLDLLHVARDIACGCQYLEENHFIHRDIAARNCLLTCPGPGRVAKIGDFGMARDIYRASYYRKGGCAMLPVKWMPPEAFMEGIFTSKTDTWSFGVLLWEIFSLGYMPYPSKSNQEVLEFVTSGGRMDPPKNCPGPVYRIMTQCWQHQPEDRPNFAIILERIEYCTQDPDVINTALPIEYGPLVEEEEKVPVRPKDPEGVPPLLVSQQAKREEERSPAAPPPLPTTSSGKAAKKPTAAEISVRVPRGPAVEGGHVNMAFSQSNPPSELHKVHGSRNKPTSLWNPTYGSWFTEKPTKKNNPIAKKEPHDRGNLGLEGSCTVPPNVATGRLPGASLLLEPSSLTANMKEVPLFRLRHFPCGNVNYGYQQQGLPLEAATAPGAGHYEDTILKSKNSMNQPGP
# Tyrosine-protein kinase ABL2 (Homo sapiens), sequence (P42684 whole entry): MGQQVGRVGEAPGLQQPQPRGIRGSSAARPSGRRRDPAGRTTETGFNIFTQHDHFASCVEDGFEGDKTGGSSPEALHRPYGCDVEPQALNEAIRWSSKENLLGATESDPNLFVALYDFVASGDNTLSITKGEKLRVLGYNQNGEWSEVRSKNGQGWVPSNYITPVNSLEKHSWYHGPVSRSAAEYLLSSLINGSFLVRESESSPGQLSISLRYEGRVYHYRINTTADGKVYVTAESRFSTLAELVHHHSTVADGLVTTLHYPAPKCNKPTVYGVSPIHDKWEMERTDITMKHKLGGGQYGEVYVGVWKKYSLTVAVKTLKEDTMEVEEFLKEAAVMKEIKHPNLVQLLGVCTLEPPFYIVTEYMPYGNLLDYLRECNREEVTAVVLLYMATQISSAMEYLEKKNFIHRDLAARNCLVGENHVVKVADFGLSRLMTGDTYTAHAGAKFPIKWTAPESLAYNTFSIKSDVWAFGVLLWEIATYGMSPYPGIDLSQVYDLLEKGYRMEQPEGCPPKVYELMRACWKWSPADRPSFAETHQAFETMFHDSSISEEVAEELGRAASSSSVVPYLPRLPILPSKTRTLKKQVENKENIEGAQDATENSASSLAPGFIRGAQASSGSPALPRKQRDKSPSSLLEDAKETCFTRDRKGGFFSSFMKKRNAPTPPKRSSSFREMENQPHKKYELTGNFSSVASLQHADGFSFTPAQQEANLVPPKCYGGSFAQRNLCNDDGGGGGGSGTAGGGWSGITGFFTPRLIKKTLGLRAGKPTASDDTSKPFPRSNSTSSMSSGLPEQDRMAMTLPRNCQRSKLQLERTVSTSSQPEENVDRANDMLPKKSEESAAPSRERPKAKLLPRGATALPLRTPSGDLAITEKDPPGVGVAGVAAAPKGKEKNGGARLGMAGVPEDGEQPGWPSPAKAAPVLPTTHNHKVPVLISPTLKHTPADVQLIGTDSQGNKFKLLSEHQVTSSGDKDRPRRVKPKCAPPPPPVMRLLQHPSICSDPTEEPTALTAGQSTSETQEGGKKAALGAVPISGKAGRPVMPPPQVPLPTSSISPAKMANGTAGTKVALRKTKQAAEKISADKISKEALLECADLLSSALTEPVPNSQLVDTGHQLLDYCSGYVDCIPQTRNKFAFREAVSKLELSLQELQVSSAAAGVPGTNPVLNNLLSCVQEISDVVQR
SMILES,inhibition [1] [%],inhibition [2] [%],inhibition [3] [%],inhibition [4] [%],inhibition [5] [%],inhibition [6] [%],inhibition [7] [%],inhibition [8] [%],inhibition [9] [%],inhibition [10] [%]
Cc1ccc(C(=O)NC(C)C)cc1-c1ccc(C(=O)NCC2CC2)cc1,0.58,-2.81,-0.96,0.14,1.26,-4.4,-3.45,-2.09,-0.41,2.35
NS(=O)(=O)c1ccc(N/N=C2\C(=O)Nc3ccc(-c4cnco4)cc32)cc1,19.9,3.03,13.4,-0.39,9.41,-3.07,-0.11,-0.55,9.88,-3.81
O=C(Nc1n[nH]c2nc(-c3ccc(O)cc3)c(Br)cc12)C1CC1,87.7,22.1,67.1,22.8,72.6,23.9,72.3,7.68,25.7,-7.6
CS(=O)(=O)CCNCc1cc(-c2cc3c(Nc4ccc(OCc5cccc(F)c5)c(Cl)c4)ncnc3s2)cs1,4.55,2.36,4.31,3.45,6.21,2.96,4.5,2.95,6.38,-7.56
NCc1ccc(-n2c(-c3nonc3N)nc3cnccc32)cc1,0.9,4.15,2.66,4.78,3.54,6.31,17.3,4.87,6.75,-7.21
C/C(Nc1ccc(S(N)(=O)=O)cc1)=C1/C(=O)Nc2ccccc21,12.2,-0.47,12.8,1.79,11.7,-1.33,14.2,-0.23,10.1,0.11
c1ccc(-c2n[nH]cc2-c2ccnc(-c3ccc(OCCN4CCOCC4)cc3)c2)nc1,1.83,13.5,57.1,18.2,70,-2.58,3.94,5.43,34.1,8.29
O=C(Nc1n[nH]c2nc(-c3ccco3)ccc12)C1CC1,12.8,4.47,7.45,3.94,14,1.35,2.65,4.39,6.13,2.04
CN(C)c1ccc2c(c1)/C(=C/Nc1ccc(S(N)(=O)=O)cc1)C(=O)N2,18.4,4.7,18.7,2.76,21.3,1.86,8.32,2.83,4.52,0.79
COc1ccc(C2=C(N3CCc4ccccc43)C(=O)NC2=O)cc1,6.11,5.42,3.01,5.83,9.91,1.29,5.62,6.76,12.3,-5.65
Cc1nnc(-c2ccc(C)c(-c3ccc(C(=O)NCc4ccc(Cl)cc4)cc3)c2)o1,3.98,3.1,5.29,-2.31,1.59,-1.04,0.41,-0.31,2.57,-5.93
CNC(=O)c1cncc(/C=C/c2c(C)cccc2C)c1,2.52,21.9,70.3,6.54,57.3,-3.56,-1.77,7.09,51.3,-0.01
O=C(Nc1n[nH]c2cc(-c3cc(F)ccc3F)ccc12)C1CC1,74,13.8,49.6,8.06,51.4,2.02,4.05,3.87,19,-7.5
CCc1nccc2c1nc(-c1nonc1N)n2CC,-0.14,2.18,2.26,1.88,7.3,0.99,0.3,2.12,9.26,-0.45
Clc1ccc(CNc2nccc(-c3cnn4ncccc34)n2)cc1,2.99,2.53,4.96,1.08,8.86,-0.45,3.1,3.17,7.59,1.22
Cc1ccc(NC(=O)c2ccoc2)cc1-c1ccc(C(=O)NCC2CC2)cc1,1.92,1.38,-0.92,1.09,1.49,1.85,4.11,2.28,2.36,-3.64
CCc1cccc(CC)c1/C=C/c1cncc(C(=O)NC)c1,4.76,5.29,22.2,8.06,45.9,2.66,4.03,5.58,12.9,-2.3

SMILES,inhibition [1] [%],inhibition [2] [%],inhibition [3] [%],inhibition [4] [%],inhibition [5] [%],inhibition [6] [%],inhibition [7] [%],inhibition [8] [%],inhibition [9] [%],inhibition [10] [%]
COc1cccc(-n2cnc3c(N/N=C/c4ccncc4)ncnc32)c1,28.5,44.6,85.3,29,72.2,-1.9,-4.64,12.7,59.5,3.99
Fc1ccc(-c2ncn(C3CCNCC3)c2-c2ccnc(Oc3ccc4c(c3)OCO4)n2)cc1,3.48,4.71,4.75,5.17,9.1,4.91,6.26,5.06,9,-7.21
O=C1NC(=O)C(c2cccc(Cl)c2)=C1Nc1ccc(Cl)c(C(=O)O)c1,4.06,1.35,3.2,3.49,5.5,1.24,3.05,3.74,-0.4,-4.48
FC(F)(F)c1cccc(Nc2nccc(-c3cnn4nc(-c5ccccc5)ccc34)n2)c1,1.88,-1.1,3.96,-0.03,5.59,1.89,1.6,3.3,3.79,-3.39
C#Cc1cccc(Nc2ncnc3ccc(OCCCCNCCS(C)(=O)=O)cc23)c1,19.4,8.28,24.9,8.05,26.8,3.38,31.9,5.87,14.8,-8.14
CN(c1ccc(NC(=O)Nc2c(Cl)cccc2Cl)cc1)c1ccnc(Nc2cccc(CS(C)(=O)=O)c2)n1,73.2,19.4,56.2,16.9,53.1,1.74,4.6,25.1,55.1,4.33
O=C(Nc1n[nH]c2cc(-c3ccccc3)ccc12)C1CC1,82.8,22.3,68,13.5,63.8,3.37,4.86,6.15,31.2,-8.55
C[C@@H](Oc1cc(-n2cnc3ccc(OCC4CCN(C)CC4)cc32)sc1C(N)=O)c1ccccc1Cl,9.89,2.53,11,5.81,14,8.57,24.5,8.53,12.4,-5.23
Fc1ccc(-c2ncn(C3CCNCC3)c2-c2ccnc(Oc3ccc(Oc4ccccc4)cc3)n2)cc1,1.98,1.99,2.86,3.87,2.97,4.84,4.48,2.96,3.58,-7.4
C[C@@H](Oc1cc(-n2cnc3ccc(OC4CCN(C)CC4)cc32)sc1C(N)=O)c1ccccc1Cl,7.51,3.29,13.1,0.35,7.3,-0.85,5.48,-1.57,2.18,-8.27
O=C(NCC1CC1)c1ccc(-c2cccc(C(=O)NC3CC3)c2)cc1,1.69,2.82,3.7,3.84,8.82,1.84,3.12,3.93,5.95,-3.58
NC(=O)c1ccc(Oc2nccc(-c3c(-c4ccc(F)cc4)ncn3C3CCNCC3)n2)cc1,2.27,3.97,3.32,4.17,2.89,4.85,4.45,2.35,3.64,-7.67
COC(=O)Nc1nc2ccc(Sc3ccc(NC(=O)Nc4cc(C(F)(F)F)ccc4F)cc3)cc2[nH]1,72.3,3.61,31.3,3.45,33,1.12,2.57,11.8,58.9,1.61
COc1ccc(-c2ccc3c(NC(=O)C4CC4)n[nH]c3n2)cc1,21.2,2.3,9.63,2.39,19.3,1.28,1.76,2.81,8.05,-1.95
CN1CCN(CCCNc2nc3ccc(Oc4ccc(NC(=O)Nc5cc(C(F)(F)F)ccc5F)cc4)cc3[nH]2)CC1,32,4.8,10.8,-0.51,13.6,-3.93,0.57,-0.15,15.4,0.85
COc1cc2ncn(-c3cc(OCc4cccs4)c(C(N)=O)s3)c2cc1OC,59.6,9.05,41.8,3.87,42,-3.76,6.72,0.54,18.4,3.68
O=C(Nc1ccc(Oc2ccc3[nH]c(NC(=O)c4ccccc4)nc3c2)cc1)Nc1cc(C(F)(F)F)ccc1F,83,10.8,51.8,16.2,62.3,3.09,6.42,25.1,65.9,-3.01
